Experimental findings from PubChem BioAssay (EPA / NIEHS) are described below.

As usually defined, the AC50 is the midpoint of the concentration-response curve, whichever way the signal moves.

Records with an inconclusive call do not appear. Active and inactive are the calls of the source. Rule for the calls: active = hit-call score of the fitted dose curve at least 0.9, where 1 is the maximum; inconclusive = response in the unintended direction; inactive = score below 0.9.

The target of experiment [1] is human Opioid Receptor Delta 1 (Opiate D1), OPRD1 (gene 4985) (UniProt P41143). The experiment can be described thus: NVS_GPCR_hOpiate_D1: NovaScreen (NVS) G Protein-Coupled Receptor Assay for human Opioid Receptor Delta 1 (Opiate D1) (AID 2283280). In a few lines:
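Membrane preparations from CHO cells bearing the human receptor were incubated 1 h with test chemical, and bound radioligand was counted after filtration. Actives from 25 uM duplicate screening were retested in concentration-response.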

Experiment [2] deals with mouse Cholecystokinin, CCK1 Receptor (CCKA), Cckar (gene 12425) (UniProt O08786). The experiment can be described thus: NVS_GPCR_mCCKAPeripheral: NovaScreen (NVS) G Protein-Coupled Receptor Assay for mouse Cholecystokinin, CCK1 Receptor (CCKA) (AID 2283285). A digest of the protocol:
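Chemicals were first screened in duplicate at 25 uM, with those meeting threshold (e.g., 30% inhibition) retested in singleton concentration series to 50 uM maximum. Binding of radioligand to mouse pancreatic membranes was read after 2 h by filtration and scintillation counting.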

The target of experiment [3] is human Opioid Receptor Mu (Opiate Mu), OPRM1 (gene 4988) (UniProt P35372). The experiment can be described thus: NVS_GPCR_hOpiate_mu: NovaScreen (NVS) G Protein-Coupled Receptor Assay for human Opioid Receptor Mu (Opiate Mu) (AID 2283290).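 Note: hits lower bound tracer signal versus DMSO meaning displacement of the ligand.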 In a few lines: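 Here, radioligand binding to CHO-extracted receptor was measured after 2.5 h using filter-based scintillation detection. Initial single-concentration screening used 25 uM in duplicate with plate controls; confirmed actives went to concentration-response testing.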

Experiment [4] has as its target rat Adrenergic Receptor, Beta (Adrb), Non-selective Binding, Adrb1 (gene 24925) (UniProt P18090). The experiment can be described thus: NVS_GPCR_rAdrb_NonSelective: NovaScreen (NVS) G Protein-Coupled Receptor Assay for rat Adrenergic Receptor, Beta (Adrb), Non-selective Binding (AID 2283298). In a few lines: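 Rat cortical membranes incubated 1 h with beta-adrenergic radioligand and test chemical; bound ligand measured by filtration and scintillation counting. Screen at 25 uM duplicate, then concentration series with 50 uM maximum; loss of signal versus DMSO.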

Experiment [5] has as its target human Orphanin, Opioid Related Nociceptin Receptor 1 (ORL1), OPRL1 (gene 4987) (UniProt P41146). In words: NVS_GPCR_hORL1: NovaScreen (NVS) G Protein-Coupled Receptor Assay for human Orphanin, Opioid Related Nociceptin Receptor 1 (ORL1) (AID 2283283). A digest of the protocol: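 Cell-free binding using HEK293-derived receptor protein: radioligand displacement measured by filter scintillation 1 hour after dosing. Primary testing at 25 uM in duplicate, followed by singleton concentration series up to 50 uM; DMSO served as negative control.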

In experiment [6] the target is rat Serotonin, 5-Hydroxytryptamine Receptor 1 (5HT1), Non-Selective Binding, Htr1a (gene 24473) (UniProt P19327). The experiment can be described thus: NVS_GPCR_r5HT1_NonSelective: NovaScreen (NVS) G Protein-Coupled Receptor Assay for rat Serotonin, 5-Hydroxytryptamine Receptor 1 (5HT1), Non-Selective Binding (AID 2283286). A digest of the protocol:
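Binding of a radioligand to rat cortex membranes is read by filtration and scintillation counting after 1 h. Compounds were screened at 25 uM in duplicate. Actives were then titrated to a top of 50 uM. DMSO is the baseline.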

Experiment [7] has as its target guinea pig Serotonin, 5-Hydroxytryptamine Receptor 4 (5HT4), HTR4 (gene 100135548) (UniProt O70528). The experiment can be described thus: NVS_GPCR_g5HT4: NovaScreen (NVS) G Protein-Coupled Receptor Assay for guinea pig Serotonin, 5-Hydroxytryptamine Receptor 4 (5HT4) (AID 2283294). In a few lines: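 Compounds first screened in duplicate at 25 uM, actives followed up in concentration series. Binding measured as displacement of specific radioligand from guinea pig striatal membranes, 1 h, filter-based scintillation read-out versus DMSO baseline.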

Experiment [8] deals with rat Adrenergic Receptor, Alpha 2 (Adra2), Non-selective Binding, Adra2a (gene 25083) (UniProt P22909). In words: NVS_GPCR_rAdra2_NonSelective: NovaScreen (NVS) G Protein-Coupled Receptor Assay for rat Adrenergic Receptor, Alpha 2 (Adra2), Non-selective Binding (AID 2283299). In a few lines: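 Filter-based scintillation counting of radioligand binding to rat cortical membrane receptors, measured 1.25 hours post-dosing; loss of signal versus DMSO indicates displacement. Initial single-concentration duplicate at 25 uM, then concentration series.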

The target in experiment [9] is human Thromboxane A2 Receptor (TXA2), TBXA2R (gene 6915) (UniProt P21731). In words: NVS_GPCR_hTXA2: NovaScreen (NVS) G Protein-Coupled Receptor Assay for human Thromboxane A2 Receptor (TXA2) (AID 2283282).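 Note: actives reduce bound radioligand signal relative to DMSO baseline.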 In a few lines:
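Screening ran at 25 uM in duplicate, with concentration series for confirmed actives. Each test measures radioligand binding to human platelet protein after 1 h, cell-free, using filter-based scintillation detection of signal loss relative to DMSO.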

The subject of experiment [10] is 5-hydroxytryptamine receptor 2C (pig). In words: NVS_GPCR_p5HT2C: NovaScreen (NVS) G Protein-Coupled Receptor Assay for pig Serotonin, 5-Hydroxytryptamine Receptor 2C (5HT2C) (AID 2283288). In a few lines:
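Radioligand displacement on membranes from pig choroid plexus, detected by filter scintillation counting after 1 h. Tested first at a single 25 uM in duplicate, then in concentration-response for actives; DMSO served as baseline.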

Experiment [11] deals with guinea pig Bradykinin Receptor B2 (BK2), BDKRB2 (gene 100135486) (UniProt O70526). In words: NVS_GPCR_gBK2: NovaScreen (NVS) G Protein-Coupled Receptor Assay for guinea pig Bradykinin Receptor B2 (BK2) (AID 2283292). In a few lines: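 Guinea pig ileum membrane preparation incubated 1 h with radioligand and test chemical; bound counts measured after filtration. Primary duplicate screening at 25 uM, then singleton concentration series with a 50 uM top dose; DMSO as baseline.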

The target in experiment [12] is rat Serotonin, 5-Hydroxytryptamine Receptor (5HT), Non-Selective Binding, Htr1a (gene 24473) (UniProt P19327). The experiment can be described thus: NVS_GPCR_r5HT_NonSelective: NovaScreen (NVS) G Protein-Coupled Receptor Assay for rat Serotonin, 5-Hydroxytryptamine Receptor (5HT), Non-Selective Binding (AID 2283295). A digest of the protocol:
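Rat cortex membrane preparation incubated 1 h with radioligand and test chemical; bound radioactivity counted after filtration. Screening began in duplicate at 25 uM with concentration-series follow-up; fitting relative to DMSO.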

Experiment [13] concerns the target rat Adrenergic, Alpha 1A Receptor (Adra1A), Adra1a (gene 29412) (UniProt P43140). In words: NVS_GPCR_rAdra1A: NovaScreen (NVS) G Protein-Coupled Receptor Assay for rat Adrenergic, Alpha 1A Receptor (Adra1A) (AID 2283296). A digest of the protocol:
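Filter radiodetection after 1 h competitive binding on CEC-pretreated rat cortical membranes. Duplicate single-point screening at 25 uM; active chemicals retested across concentration series.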

For experiment [14], the system named is rat Adrenergic, Alpha 1B Receptor (Adra1B), gene 24173. In words: NVS_GPCR_rAdra1B: NovaScreen (NVS) G Protein-Coupled Receptor Assay for rat Adrenergic, Alpha 1B Receptor (Adra1B) (AID 2283297). In a few lines: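 Filter-binding radioligand competition on membranes from rat liver, read after 1 h by scintillation counting. Single-concentration duplicate screen at 25 uM, followed by concentration-response on actives, normalised to DMSO.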

In experiment [15] the target is human Vasopressin 1A Receptor (V1A), AVPR1A (gene 552) (UniProt P37288). The experiment can be described thus: NVS_GPCR_hV1A: NovaScreen (NVS) G Protein-Coupled Receptor Assay for human Vasopressin 1A Receptor (V1A) (AID 2283284). A digest of the protocol:
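Single-concentration duplicate screen at 25 uM, with concentration-response follow-up (top 50 uM) for actives. The assay measured displacement of a radioligand from human platelet-derived receptor after 1.5 h, detected by filtration and scintillation counting.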

Experiment [16] has as its target rat Adrenergic, Alpha 1, Non-selective Receptor (Adra1), Adra1a (gene 29412) (UniProt P43140). The experiment can be described thus: NVS_GPCR_rAdra1_NonSelective: NovaScreen (NVS) G Protein-Coupled Receptor Assay for rat Adrenergic, Alpha 1, Non-selective Receptor (Adra1) (AID 2283289). In a few lines:
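Chemicals first screened in duplicate at 25 uM, then actives tested in concentration series up to 50 uM. Binding measured as displacement of radioligand from rat forebrain membrane receptors, 1 h, filtration with scintillation readout; DMSO baseline.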

Chain of human Opioid Receptor Mu (Opiate Mu), OPRM1 (gene 4988) (P35372 whole entry, looked up): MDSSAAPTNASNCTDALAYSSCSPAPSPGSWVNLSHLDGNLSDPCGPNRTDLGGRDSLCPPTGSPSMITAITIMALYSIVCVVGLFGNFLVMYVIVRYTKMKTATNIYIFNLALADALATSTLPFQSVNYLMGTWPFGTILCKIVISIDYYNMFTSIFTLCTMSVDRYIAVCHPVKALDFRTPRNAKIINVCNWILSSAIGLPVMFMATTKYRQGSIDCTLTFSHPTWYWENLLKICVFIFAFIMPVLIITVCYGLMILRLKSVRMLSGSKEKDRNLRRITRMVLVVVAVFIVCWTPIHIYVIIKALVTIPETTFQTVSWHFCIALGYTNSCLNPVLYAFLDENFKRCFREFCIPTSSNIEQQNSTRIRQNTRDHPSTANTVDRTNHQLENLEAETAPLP
Chain of human Opioid Receptor Delta 1 (Opiate D1), OPRD1 (gene 4985) (P41143 whole entry, looked up): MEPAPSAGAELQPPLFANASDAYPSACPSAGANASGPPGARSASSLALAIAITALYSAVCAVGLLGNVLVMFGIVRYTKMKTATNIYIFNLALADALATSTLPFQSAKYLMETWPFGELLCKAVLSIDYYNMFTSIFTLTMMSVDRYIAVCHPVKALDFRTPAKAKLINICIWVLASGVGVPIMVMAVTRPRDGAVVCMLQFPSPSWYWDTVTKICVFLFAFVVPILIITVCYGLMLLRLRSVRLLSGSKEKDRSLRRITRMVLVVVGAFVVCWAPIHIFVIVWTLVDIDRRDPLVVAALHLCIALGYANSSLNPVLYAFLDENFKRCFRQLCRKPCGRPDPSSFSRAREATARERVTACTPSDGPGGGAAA
Chain of human Thromboxane A2 Receptor (TXA2), TBXA2R (gene 6915) (P21731 whole entry, looked up): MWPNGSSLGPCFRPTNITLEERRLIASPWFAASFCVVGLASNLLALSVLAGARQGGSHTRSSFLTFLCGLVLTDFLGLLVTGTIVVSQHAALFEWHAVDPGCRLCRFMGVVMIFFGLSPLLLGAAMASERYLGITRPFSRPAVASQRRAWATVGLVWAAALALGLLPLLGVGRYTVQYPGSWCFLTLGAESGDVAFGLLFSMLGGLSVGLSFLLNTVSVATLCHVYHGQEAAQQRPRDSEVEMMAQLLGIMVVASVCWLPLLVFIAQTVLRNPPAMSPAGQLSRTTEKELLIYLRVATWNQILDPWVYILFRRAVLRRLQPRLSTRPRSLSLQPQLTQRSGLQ
Chain of guinea pig Serotonin, 5-Hydroxytryptamine Receptor 4 (5HT4), HTR4 (gene 100135548) (O70528 whole entry, looked up): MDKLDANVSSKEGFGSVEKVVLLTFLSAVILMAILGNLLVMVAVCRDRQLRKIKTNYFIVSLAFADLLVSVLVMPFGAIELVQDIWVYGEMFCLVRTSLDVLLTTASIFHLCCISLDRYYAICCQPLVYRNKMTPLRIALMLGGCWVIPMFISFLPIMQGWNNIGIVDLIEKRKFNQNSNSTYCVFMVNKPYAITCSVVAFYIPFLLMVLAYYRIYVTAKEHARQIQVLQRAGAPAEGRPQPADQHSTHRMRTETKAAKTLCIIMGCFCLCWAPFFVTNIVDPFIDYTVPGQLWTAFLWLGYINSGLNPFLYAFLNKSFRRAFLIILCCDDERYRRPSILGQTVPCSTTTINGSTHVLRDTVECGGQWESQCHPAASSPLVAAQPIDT
Chain of mouse Cholecystokinin, CCK1 Receptor (CCKA), Cckar (gene 12425) (O08786 whole entry, looked up): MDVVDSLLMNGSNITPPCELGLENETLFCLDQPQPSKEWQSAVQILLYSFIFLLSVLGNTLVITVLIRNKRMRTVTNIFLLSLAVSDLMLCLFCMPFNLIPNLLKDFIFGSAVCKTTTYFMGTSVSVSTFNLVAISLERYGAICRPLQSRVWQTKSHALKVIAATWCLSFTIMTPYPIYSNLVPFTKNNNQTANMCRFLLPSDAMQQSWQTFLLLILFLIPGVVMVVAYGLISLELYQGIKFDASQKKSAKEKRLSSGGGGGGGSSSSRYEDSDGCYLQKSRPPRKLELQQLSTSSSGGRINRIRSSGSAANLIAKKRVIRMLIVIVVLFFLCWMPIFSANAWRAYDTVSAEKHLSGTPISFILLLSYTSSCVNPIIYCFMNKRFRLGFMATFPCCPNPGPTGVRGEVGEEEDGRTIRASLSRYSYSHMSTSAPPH
Chain of rat Adrenergic Receptor, Beta (Adrb), Non-selective Binding, Adrb1 (gene 24925) (P18090 whole entry, looked up): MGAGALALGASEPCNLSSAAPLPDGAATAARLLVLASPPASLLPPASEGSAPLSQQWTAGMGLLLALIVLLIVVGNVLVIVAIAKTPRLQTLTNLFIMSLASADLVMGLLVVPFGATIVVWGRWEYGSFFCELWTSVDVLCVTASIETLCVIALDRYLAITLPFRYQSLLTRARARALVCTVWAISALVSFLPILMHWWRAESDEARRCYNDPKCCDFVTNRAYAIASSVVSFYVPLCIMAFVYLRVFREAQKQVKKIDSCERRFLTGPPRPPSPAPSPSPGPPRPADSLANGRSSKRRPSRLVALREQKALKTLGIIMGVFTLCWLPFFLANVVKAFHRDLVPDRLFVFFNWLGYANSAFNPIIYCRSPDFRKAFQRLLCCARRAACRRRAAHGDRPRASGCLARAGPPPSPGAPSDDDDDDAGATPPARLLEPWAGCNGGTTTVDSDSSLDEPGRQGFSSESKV
Chain of rat Adrenergic Receptor, Alpha 2 (Adra2), Non-selective Binding, Adra2a (gene 25083) (P22909 whole entry, looked up): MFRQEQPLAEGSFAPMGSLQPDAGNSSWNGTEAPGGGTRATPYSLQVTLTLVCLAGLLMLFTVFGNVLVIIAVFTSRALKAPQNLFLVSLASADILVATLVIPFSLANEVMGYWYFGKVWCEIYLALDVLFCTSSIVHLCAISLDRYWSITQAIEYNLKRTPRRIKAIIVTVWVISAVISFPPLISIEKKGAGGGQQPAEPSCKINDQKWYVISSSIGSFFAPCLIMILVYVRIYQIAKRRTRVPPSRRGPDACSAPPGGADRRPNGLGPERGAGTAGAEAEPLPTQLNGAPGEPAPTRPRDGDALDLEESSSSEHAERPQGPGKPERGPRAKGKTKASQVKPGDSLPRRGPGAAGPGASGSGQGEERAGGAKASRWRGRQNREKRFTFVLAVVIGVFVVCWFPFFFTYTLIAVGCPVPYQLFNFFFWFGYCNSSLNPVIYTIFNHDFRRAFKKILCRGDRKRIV
Chain of human Orphanin, Opioid Related Nociceptin Receptor 1 (ORL1), OPRL1 (gene 4987) (P41146 whole entry, looked up): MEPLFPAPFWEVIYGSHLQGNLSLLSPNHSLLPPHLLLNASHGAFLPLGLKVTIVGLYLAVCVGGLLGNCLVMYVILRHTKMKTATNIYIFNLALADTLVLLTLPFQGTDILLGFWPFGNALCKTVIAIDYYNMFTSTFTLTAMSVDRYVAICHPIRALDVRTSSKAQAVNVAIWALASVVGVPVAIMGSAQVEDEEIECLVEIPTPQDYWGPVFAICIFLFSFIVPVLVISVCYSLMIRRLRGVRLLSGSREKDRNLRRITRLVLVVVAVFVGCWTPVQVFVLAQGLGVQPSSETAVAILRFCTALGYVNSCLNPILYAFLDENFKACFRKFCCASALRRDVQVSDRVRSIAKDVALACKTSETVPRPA
Chain of rat Serotonin, 5-Hydroxytryptamine Receptor 1 (5HT1), Non-Selective Binding, Htr1a (gene 24473) (P19327 whole entry, looked up): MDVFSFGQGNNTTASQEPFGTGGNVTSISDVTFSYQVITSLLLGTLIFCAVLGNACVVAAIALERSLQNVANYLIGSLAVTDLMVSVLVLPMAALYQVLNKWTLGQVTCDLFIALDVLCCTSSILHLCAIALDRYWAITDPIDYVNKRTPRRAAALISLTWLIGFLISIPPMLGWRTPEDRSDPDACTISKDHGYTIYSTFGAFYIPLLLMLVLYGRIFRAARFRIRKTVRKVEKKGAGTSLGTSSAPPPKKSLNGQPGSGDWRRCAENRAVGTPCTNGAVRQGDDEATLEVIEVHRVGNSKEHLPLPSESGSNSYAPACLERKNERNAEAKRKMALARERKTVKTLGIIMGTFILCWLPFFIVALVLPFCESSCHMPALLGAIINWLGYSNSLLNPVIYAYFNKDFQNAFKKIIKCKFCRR
Chain of rat Serotonin, 5-Hydroxytryptamine Receptor (5HT), Non-Selective Binding, Htr1a (gene 24473) (P19327 whole entry, looked up): as above
Chain of guinea pig Bradykinin Receptor B2 (BK2), BDKRB2 (gene 100135486) (O70526 whole entry, looked up): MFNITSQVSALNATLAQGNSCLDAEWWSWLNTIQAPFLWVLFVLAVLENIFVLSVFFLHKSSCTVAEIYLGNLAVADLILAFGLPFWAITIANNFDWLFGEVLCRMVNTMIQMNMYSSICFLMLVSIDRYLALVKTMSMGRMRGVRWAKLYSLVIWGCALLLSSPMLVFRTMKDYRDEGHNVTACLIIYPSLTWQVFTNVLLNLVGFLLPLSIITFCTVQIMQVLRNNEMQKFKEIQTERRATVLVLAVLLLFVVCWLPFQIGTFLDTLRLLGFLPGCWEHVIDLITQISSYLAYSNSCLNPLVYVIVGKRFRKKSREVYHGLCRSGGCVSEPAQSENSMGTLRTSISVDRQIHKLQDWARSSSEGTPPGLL
Chain of human Vasopressin 1A Receptor (V1A), AVPR1A (gene 552) (P37288 whole entry, looked up): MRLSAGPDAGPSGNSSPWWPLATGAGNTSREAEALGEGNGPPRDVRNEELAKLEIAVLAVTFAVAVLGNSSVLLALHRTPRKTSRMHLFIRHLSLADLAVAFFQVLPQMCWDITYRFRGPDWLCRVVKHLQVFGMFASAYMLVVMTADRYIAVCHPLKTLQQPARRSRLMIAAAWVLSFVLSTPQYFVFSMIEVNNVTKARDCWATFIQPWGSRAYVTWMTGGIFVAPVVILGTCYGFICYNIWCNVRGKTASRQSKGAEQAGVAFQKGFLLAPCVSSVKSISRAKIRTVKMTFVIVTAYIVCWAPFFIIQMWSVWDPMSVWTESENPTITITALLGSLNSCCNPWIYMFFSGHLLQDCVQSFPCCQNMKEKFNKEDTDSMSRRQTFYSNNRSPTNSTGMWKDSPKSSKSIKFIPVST

Regarding `CC(C)(C)c1csc(-c2cc3cc(OCc4ccccc4CC(=O)O)ccc3o2)n1`, the call in experiment [1] and in experiment [2] was inactive.
On to `CC[C@H](NC(=O)c1cc(F)ccc1NS(=O)(=O)c1cccc2cccnc12)c1ccccc1`, for which the result in experiment [1], in experiment [3] and in experiment [4] was inactive.
As to `O=c1[nH]sc2ccccc12`, the AC50 was 3.2 µM (active) in [5], 40.4 µM (active) in [6], 33.7 µM (active) in experiment [7] and 1.55 µM (active) in [8]. Further, in [3], the compound was classed as inactive.
For the compound `CO[C@H]1/C=C/O[C@@]2(C)Oc3c(C)c(O)c4c(O)c(c(/C=N/N5CCN(C)CC5)c(O)c4c3C2=O)NC(=O)/C(C)=C\C=C\[C@H](C)[C@H](O)[C@@H](C)[C@@H](O)[C@@H](C)[C@H](OC(C)=O)[C@@H]1C`, the compound was classed as inactive in experiment [9].
With `CCCCCCCCOc1ccc(C(=O)c2ccccc2)c(O)c1`, in [9], the AC50 is 25 µM (active).
On to `CN(C)C(=O)C1(N2CCCCC2)CCN(CC[C@@]2(c3ccc(Cl)c(Cl)c3)CN(C(=O)c3ccccc3)CCO2)CC1`, for which the AC50 is 10.3 µM (active) in [1]; 4.88 µM (active) in experiment [5]; 3.99 µM (active) in experiment [2]; 1.18 µM (active) in experiment [10]; 1.41 µM (active) in experiment [3]; 14 µM (active) in [11]. Moreover, the AC50 was 23.6 µM (active) in experiment [7]; 1.71 µM (active) in experiment [12]; 10.1 µM (active) in [13]; 5.65 µM (active) in experiment [14]; 6.63 µM (active) in experiment [4]. Besides, the result in experiment [6] was inactive.
`CCN(Cc1cccnc1)C(=O)c1cccc(Cl)c1[C@]1(C)C(=O)N(Cc2ccc(OC)cc2OC)c2ccc(Cl)cc21`: the AC50 in [1] is 2.01 µM (active); in experiment [9], 6.61 µM (active); in experiment [16], 11.4 µM (active); in [3], 1.48 µM (active); in [7], 15 µM (active); in experiment [12], 17.4 µM (active). Further, the AC50 in experiment [8] is 6.92 µM (active). For the same compound, the result in experiment [15] was inactive.
For `CCCCCCCCOC(=O)c1cc(O)c(O)c(O)c1`, the AC50 is 16.4 µM (active) in [1] and 18 µM (active) in experiment [3].
